The supplement of paper PMC13380429

Legend:
[1] = test system: Vero E6 infected with SARS-CoV-2; test: morphology score (similarity to uninfected cells); higher = more like uninfected cells; details: 24 h
[2] = test system: Vero E6 infected with SARS-CoV-2; test: SARS-CoV-2 infection rate relative to infected DMSO; higher = more infection, active = 60 or less; details: 24 h

Row | SMILES | morphology score [1] | SARS-CoV-2 infection rate [2]
1 | COc1ccc(S(=O)(=O)Nc2c(C)cc(C)cc2C)cc1 (10 µM) | 0.217 | 80.5% (inactive)
2 | COc1ccc(N2CCOCC2)c2sc(NC(=O)N3CCC(C)(O)CC3)nc12 [tozadenant] (10 µM) | 0.275 | 97% (inactive)
3 | COc1cc(COc2cc(N)c(Cl)cc2C(=O)CCC2CCN(CCNS(C)(=O)=O)CC2)cc(OC)c1 (0.833333 µM) | 0.265 | 102% (inactive)
4 | Cc1ncc(CN2CC=C(c3ccccc3)CC2)c(N)n1 (10 µM) | 0.0617 | 108% (inactive)
5 | COc1ccc(-c2nc(-c3ccc(-c4cccc(Cl)c4)o3)[nH]c2-c2ccc(OC)cc2)cc1 [neurodazine] (10 µM) | 0.198 | 70% (inactive)
6 | Cc1cccc(-c2nn3c(c2-c2ccnc4ccc(C(N)=O)cc24)CCC3)n1 (10 µM) | 0.128 | 100% (inactive)
7 | Cn1nnc(-c2ccc(-c3ccc(N4C[C@H](COP(=O)(O)O)OC4=O)cc3F)cn2)n1 [tedizolid-phosphate] (10 µM) | 0.194 | 88% (inactive)
8 | C=CC[C@]1(O)CC[C@H]2[C@@H]3CCC4=CCCC[C@@H]4[C@H]3CC[C@@]21C [allylestrenol] (10 µM) | 0.0416 | 92.5% (inactive)
